# Out of some 53,000 sequences screened, about 3,700 (7%) were called active.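 Rule for the calls: active = gene knockdowns whose robust z-score for IL-1 alpha signal is at least 2 or at most -2, so actives lie on both sides; inactive = the rest.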 Only a selection was taken, and actives are over-represented in it overall.
# Assay: Components of the Cytosolic LPS Sensing Pathway: Gene Identification via Genome-wide siRNA Screen;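 note: robust z of the log signal after scaling to non-targeting control siRNA wells of the plate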
# Conditions: RAW264.7 macrophages, IL-1a HTRF, actives lie on both sides, screened at 100 nM (by protocol), cells primed 5 h with Pam3CSK4 first
# Summary of the method: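 Knockdown: 100 nM siRNA, 48h, RAW264.7. Stimulation: Pam3CSK4 5 h, then LipidA via TransIT-TKO 24 h. Output: supernatant IL-1a HTRF, negative-control-normalized, log robust z-score; viability by CellTiter-Glo.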
row,Sequence,z-score
1,UAAUGGCUGCUGUCUCCUGTT against Olfr441,0.405 (inactive)
2,GGCCAUGGUUAAACCAUAUTT against Pdcl2,0.791 (inactive)
3,GCUAGACCUAAGGAGCAAATT against Axin1,3.59 (active)
4,GGAUCAAAGGAAGAAGGGCTT against Zbtb24,-0.00585 (inactive)
5,CCCAAAGUGCUUUACAAUGTT against Aard,2.1 (active)
6,GCCCUUAGCUGCAUGAAUUTT against Laptm4b,-0.661 (inactive)
7,CGCUCUUUCAGCACAAGAATT against Zfp422,-1.57 (inactive)
8,GGAACACUUUAAGACCAAATT against Fmnl1,0.482 (inactive)
9,CCCAUAGCUAAUGAACCAATT against Sntg2,-0.604 (inactive)
10,GCGGAAGCGUGAAUCCAAATT against Tigd3,3.13 (active)
11,GGGCAGUCUGAUAGAGGAUTT against Adam30,-0.632 (inactive)
12,CGAUACCCAACUGUUGAAATT against Ap5m1,1.12 (inactive)
13,GGGUAUCAACCACUUUUUUTT against Serping1,2 (inactive)
14,GGCAAUUUGUGGAUUAUUGTT against Olfr1105,-0.458 (inactive)
15,CCAUGGCACAGACAGCUAUTT against Celf1,-2.02 (active)
16,GCCGGAUGAAGGACUUUACTT against Dcc,-1.98 (inactive)
17,GAACACAAAUCUAGUAGACTT against Olfr1109,0.278 (inactive)
18,GGGAAAUGACCUUCAUUGGTT against Rbl2,1.05 (inactive)
19,GGUCAAUGCUACUAAUGAATT against Ankrd61,0.661 (inactive)
20,GGACUUGUGAUUCAAGCAUTT against Rad23b,0.525 (inactive)
21,CCUUGGCAGGUAUAGUGUUTT against Klk9,-1.09 (inactive)
22,GGAAUGUGUUGAAAUAUGATT against P4ha3,0.0288 (inactive)

row,Sequence,z-score
1,GCAGCACGAACUGAUGACGTT against Plcd3,-2.18 (active)
2,GCUCUACCCUGAAGAUAUATT against Immt,2.44 (active)
3,GCUAUGUAACACACCGCUGTT against Ticam1,-1.24 (inactive)
4,GCUCACUUGUAGUGCUUUATT against Arf2,1.88 (inactive)
5,GGACAUUUUUGUCUCUAAATT against Pacc1,0.167 (inactive)
6,GGACUUCUUCUUGUACAACTT against Capn3,1.03 (inactive)
7,CCUGCUCAGGACGACUUUUTT against Defa20,-1.63 (inactive)
8,GGAAAAUAGGGCGACAAAUTT against Tdrd7,0.673 (inactive)
9,ACUAGACUGAACUACCUGATT against Aim2,0.137 (inactive)
10,GCCUCAUUAUAAAUCACACTT against Bclaf3,0.752 (inactive)
11,GGAUUUCUUUGUCAGUACUTT against Il22ra2,0.791 (inactive)
12,GCGCAUUGUGUUCUGGUCUTT against Zswim4,-1.55 (inactive)
13,GGUUUAUAGGCCUUCUUCCTT against Flot2,-0.763 (inactive)
14,GGUAGGAAGCUAGAGAAAUTT against Synj2,0.139 (inactive)
15,GCCGGACAACUCUAAUCAGTT against Herpud1,3.22 (active)
16,CCAAGUACCCUGAGAGUUUTT against Pnpla6,1.46 (inactive)
17,UCAAACUAGGUGCUGUUGUTT against Olfr584,0.998 (inactive)
18,GGACUUCAGAGUGGACAUUTT against Sec16b,-0.19 (inactive)
19,GGUAAAUGUCUGCUCUGAGTT against Selenok,-2.53 (active)
20,CGGACACACUUUGUUAUUATT against 4833420G17Rik,0.198 (inactive)
21,GGAAAACCCAGGUCAGAAUTT against Serpina9,-1.07 (inactive)
22,GGAGUCUGUGAACAAUCUCTT against Mx2,0.0232 (inactive)

row,Sequence,z-score
1,GGAAUAAUCCCAGUUCUCUTT against Tmem101,-1.04 (inactive)
2,GGACAUUGCUGCCUAUAUCTT against Dynll2,0.452 (inactive)
3,CCAAAUGCUUAUCUCUACATT against Dock6,0.00388 (inactive)
4,GGUACAAUCCCAGAUUUGATT against Smc3,-2.37 (active)
5,CGCUAGCUUAUUUUCCGCCTT against Slc49a4,1.1 (inactive)
6,GGAUUUGACCAGUAUAAGUTT against Ptgs2,-1.05 (inactive)
7,GCCUUUAAUACAUAGGCUUTT against Cxcl9,-0.381 (inactive)
8,GCGAGCCAAGUUUGAACUUTT against Elovl6,1.42 (inactive)
9,GGCUAUGAUGAUUAUAAUGTT against Hnrnph1,0.724 (inactive)
10,GGCCUAUAUUGAUGAUUUUTT against 4930503L19Rik,2.31 (active)
11,GGUUUCUGCCAUCCAUCAGTT against Zfa-ps,-0.705 (inactive)
12,GGAUACCAAGAUUCCAAAUTT against Pik3r4,2.19 (active)
13,GGGAGAGUGGAUCAUCAAUTT against P2ry10,-0.0942 (inactive)
14,GGUCCACAGUACCACAUAATT against Tespa1,-3.2 (active)
15,GGGAGAGAUCCUCAACAGGTT against Cdk5rap1,-0.581 (inactive)
16,GGACAUUCCUGAACAUAAUTT against Pcdha3,-1.17 (inactive)
17,GGUUGACAACACAUCUGCUTT against Ugt2b34,-0.766 (inactive)
18,CCUUAUUGAGACGAAUACGTT against Fastkd1,-0.958 (inactive)
19,GCCUACAGGAGUGAGAUAATT against Arhgap33os,-1.36 (inactive)
20,GUUCUUUUUCUUCGGUUCCTT against Olfr1020,0.769 (inactive)
21,GCGAAGGAAUUUAAGGACCTT against Tmod1,0.836 (inactive)
22,GGGACUUGAGUAGCUGACUTT against Sgta,-1.49 (inactive)

row,Sequence,z-score
1,GCCCUGCACCAGAAAAACATT against Stk40,-0.662 (inactive)
2,GAAUGAACUGCUGAAAAAGTT against Klra16,0.462 (inactive)
3,GCCGAUACUUGAGCCAGUUTT against Srd5a1,0.477 (inactive)
4,GGAAGCUGUCCAAAAUGAGTT against Hnf4a,2.55 (active)
5,GGCAUACUUGUACCGCUAUTT against Mmp9,-0.35 (inactive)
6,GCCACGAAAAGAAGAGAAUTT against Vpreb2,1.08 (inactive)
7,GAUUGGAACUUGUGGAUCUTT against Defb8,0.424 (inactive)
8,GGAGCUUCUUGACCUCGUGTT against Frmd4a,0.184 (inactive)
9,GGGAUCAAUGCUUAAUACATT against Zfp2,1.1 (inactive)
10,GGUGAUUCAACUCACUUGUTT against Olfr1353,-1.33 (inactive)
11,GGUCAGAGAAAUGAUGUCUTT against Osbpl11,-1.77 (inactive)
12,GCUAUACAAAGGCUACUCUTT against Hectd3,0.379 (inactive)
13,GGCAGAAAUUUGGAUACCATT against Plekha4,2.1 (active)
14,GGAAUAUGUCACCAACAAGTT against Akap8l,-0.896 (inactive)
15,GGUCCUAAAAUUUCCUCUUTT against Prdx3,0.854 (inactive)
16,GGAGGAAGAGGAGAAUCUATT against Supt6,-2.57 (active)
17,GCAGUUGGCAGGCUAAAAATT against Mff,1.98 (inactive)
18,GCCUUCUUAACUUCAUCACTT against Taar5,1.16 (inactive)
19,GCUCUACCCAAUCAAGACCTT against Asb14,0.31 (inactive)
20,GGAAUAAGGAAGUUAUUGGTT against Olfr706,-0.356 (inactive)
21,CCCUGUAUAUAUGAUGACATT against Ldhd,-1.83 (inactive)
22,GGGUGACAUGGUGACCAUCTT against Matk,3.54 (active)

row,Sequence,z-score
1,UUUACUCUCAUGGUAACCUTT against Olfr798,-0.386 (inactive)
2,CUGUAUGUUAUCUCUACACTT against Olfr1513,0.469 (inactive)
3,GGUUCUAUAGGGCUCCGAATT against Tmem179b,4.23 (active)
4,CGGAAAAAUGGAAGUAUAGTT against Mrtfb,-0.687 (inactive)
5,GGAGCCUCCAAGUUGUAAGTT against Ifi27l2b,0.748 (inactive)
6,GGGAAAUUUAAAAACCUGGTT against Hoxa2,-0.139 (inactive)
7,GGCUUUGAACACCAGUGAATT against Rpp21,-0.453 (inactive)
8,CCAAGAUUGACAUCAUCCGTT against Pkn1,-0.595 (inactive)
9,GCCACUAUUGAAGCUUGCCTT against Olfr1209,1.32 (inactive)
10,AAUUGAAGACUGUAAAUACTT against Sst,1.83 (inactive)
11,AUUCAUUGGGAAAAAUUAUTT against Olfr127,-2.38 (active)
12,GGCUCUAAUGUAAUGAAUCTT against Fgf10,0.259 (inactive)
13,GCAUUAAAGUAGAAGGUCUTT against Snx31,0.812 (inactive)
14,GCCAUAACCUACAUUGUCATT against Loxhd1,-2.86 (active)
15,GGAACUUCCUGUUCAGAAATT against Eci3,0.881 (inactive)
16,GGACUUGAAAGACGAGAUATT against Cyp19a1,0.31 (inactive)
17,CCAAGGGUUGCUUCGAGCATT against Upk1a,-0.489 (inactive)
18,GGACUUGAAAGAUAAAUAGTT against Crx,0.163 (inactive)
19,GGCUGACUCGCUUUCACCATT against Efna2,0.522 (inactive)
20,GCCGAACUUCGGAAUUCUGTT against Nf1,2.08 (active)
